Results on 40 molecules are retold here after PubChem BioAssay (NCI).

The panel holds about 83,000 compounds, 20% with a hit somewhere; the sample as a whole holds those more often.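 Plates (96-well) were seeded with cells, treated with compound at one concentration, and incubated for 48 hours before percent growth was determined.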 A number with no mark means an inactive call. The source made the active and inactive calls. How the source made its calls: active means growth percent below 10; inactive means the rest.

This assay deals with SNB-19 CNS. Nature of the assay: NCI-60 one-dose screen, 48 h (100 = growth as untreated, 0 = no growth, -100 = all killed). Conditions: 10 µM unless noted.
Consider `O=C1C(Cl)=C(NCCCCCCNC2=C(Cl)C(=O)c3ccccc3C2=O)C(=O)c2ccccc21`, for which the growth is 96.3%.

`CCCC/C=C/[C@@H]1C[C@H]1CCO`: the growth is 96.3%.

On to `C=C(C)[C@@H]1CC[C@]2(CO)CC[C@]3(C)[C@H](CC[C@@H]4[C@@]5(C)CC[C@H](NCO)C(C)(C)[C@@H]5CC[C@]43C)[C@@H]12`, for which the growth is 42.3%.

As to `Cc1cccc(/C=C/c2c(C(=O)/C=C/c3ccccc3)c(C)nc3ccccc23)c1`, the growth is -80.5% (active).

With `Cc1ccc(-c2nc(N3CCCNCC3)c3oc(-c4ccc(C)cc4)nc3n2)cc1`, the growth was 58.2%.

`Cc1sc2nc(NCCc3c[nH]c4ccc(Cl)cc34)[nH]c(=O)c2c1C`: the growth was 63.8%.

For `COc1ccc(OC)c(Nc2nnc(-c3ccc(O)c(OC)c3)o2)c1`, the growth was 70%.

On to `COc1ccccc1NC(=O)N=Nc1c(O)[nH]c2ccccc12`, for which the growth is 89.7%.

With `Nc1nc2ccccc2c2c1S(=O)(=O)c1ccc(Cl)cc1C2=O`, the growth is 48.8%.

In the case of `Nc1n[nH]c2cccc(C#Cc3cccc(C(=O)Nc4cc(C(F)(F)F)cc(C(F)(F)F)c4)c3)c12`, the growth is 105%.

Consider `CS(=O)(=O)Nc1cc(-c2ccc3ncnc(Nc4ccc5c(cnn5Cc5ccc(F)cc5)c4)c3c2)cnc1Cl`, for which the growth is 47%.

Take `Fc1cc2c(cc1Cl)N(c1ncnc3ccc(-c4ccc5n[nH]nc5c4)cc13)CC2`: the growth was 80%.

Take `CCN1C(=S)N(c2ccccc2)C2NC(=S)N(/N=C/C=C/c3ccccc3OC)C21` (stereo not given): the growth was 31.3%.

For the molecule `O=c1c2cccc3c(N4CCCC4)ccc(c32)c2nc3ccccc3n12`, the growth was 76%.

Consider `OB1OCc2cc(/C=C/c3cccc(C(F)(F)F)c3)ccc21`, for which the growth is 20.8%.

`O=C(/C=C/c1ccccc1)Nc1ncc(Cc2ccccc2Cl)s1`: the growth is 30.5%.

For `CN(C)CCNC(=O)c1ccc(-c2nc3ccc4[nH]ncc4c3c3c2C2CCC3C2)cc1` (stereo not given), the growth is 60.9%.

Turning to `COC12C=C/C(=C(/C(=O)OCc3ccncc3)C(=O)CCCCCCCCC3(OC)C=C/C(=C(/C(=O)OCc4ccncc4)C(=O)CCCCCCCC1)O3)O2`, the growth is 7.98% (active).

Take `O=C(/C=C/c1cccc(Cl)c1)c1cccc(OCCCOc2cccc(C(=O)/C=C/c3cccc(Cl)c3)c2)c1`: the growth was 101%.

`CCn1c(SCC(=O)N/N=C(\C)c2ccc(Cl)cc2)nc2c1c(=O)n(C)c(=O)n2C`: the growth was 99.2%.

As for `Cc1ccc(C[P+](c2ccccc2)(c2ccccc2)c2ccccc2)cc1`, the growth was 19.9%.

On to `Clc1ccc2c(NC3CCC(N4CCOCC4)CC3)ccnc2c1` (stereo not given), for which the growth was 79.3%.

As to `Cc1ccc(C2=Nc3c(N)ncnc3NC(c3cccc(Nc4ccnc5cc(C(F)(F)F)ccc45)c3)C2)cc1` (stereo not given), the growth was 43.6%.

In the case of `COc1ccc(-c2noc(C(=O)O)c2-c2cc(OC)c(OC)c(OC)c2)cc1`, the growth was 31.6%.

As for `CCOC(=O)c1nn(-c2ccc(S(N)(=O)=O)cc2)c2nc(C)cc(=O)n12`, the growth is 98.8%.

Take `CCSC(SCC)c1ccc(Cl)cc1`: the growth is 110%.

As for `CSc1nc2ccccc2cc1/C=C1/C=C(c2ccccc2)NC1=O`, the growth is 80.1%.

For `COC1/C=C/OC2(C)Oc3c(C)c(O)c4c(O)c(c(/C=N/Nc5ccc([N+](=O)[O-])cc5[N+](=O)[O-])c(O)c4c3C2=O)NC(=O)C(C)=C/C=C/C(C)C(O)C(C)C(O)C(C)C(OC(C)=O)C1C` (stereo not given), the growth was 38.6%.

For `O=C1C(Cl)=C(Nc2ccc(S(=O)(=O)N3CCOCC3)cc2)C(=O)c2ccccc21`, the growth is 96.9%.

For `c1csc(-c2ccc(CNc3c4ccccc4nc4ccccc34)cc2)c1`, the growth was 46.2%.

Take `Nc1ncc(-c2ccc3ncnc(Nc4cccc(Cl)c4)c3c2)cn1`: the growth is 59.4%.

Regarding `CCOC(=O)C#Cc1c(C(=O)OCC)nnn1Cc1ccc([N+](=O)[O-])cc1`, the growth was 87.9%.

On to `O=C(CSc1nc2ccc([N+](=O)[O-])cc2[nH]1)Nc1ccc([N+](=O)[O-])cc1`, for which the growth was 12.4%.

Take `CC(C)(Sc1cc(C(C)(C)C)c(OC(=O)CCCC(=O)O)c(C(C)(C)C)c1)Sc1cc(C(C)(C)C)c(OC(=O)CCCC(=O)O)c(C(C)(C)C)c1`: the growth is 29.6%.

For the molecule `O=C(N(c1ccccc1)c1ccccc1)n1cc(I)c2nc(Cl)nc(Cl)c21`, the growth is 46.8%.

In the case of `NC(=O)CSc1oc(-c2ccccc2)nc1S(=O)(=O)c1ccc(Br)cc1`, the growth is 83%.

Turning to `COc1ccc(/C=C/C(=O)c2cc3c(N)c(C(=O)Nc4cccc5ccccc45)sc3nc2C)cc1`, the growth was 56.3%.

As to `Nc1ncnc2c1c(-c1cccc(Cl)c1)nn2CC(=O)N1CCOCC1`, the growth was 93.9%.

Turning to `CC(=O)O[C@H]1CC2CCC3C(CC[C@@]4(C)C3C[C@H]([N+]3(C)CCCCC3)[C@@H]4OC(C)=O)[C@@]2(C)C[C@@H]1N1CCCCC1` (stereo not given in full), the growth is 100%.

Turning to `c1ccc(Cn2cc3c(c2)-c2oncc2CC3)cc1`, the growth was 35.7%.
